In the library only some 12% were active in any assay of this set; here they are far more common.
BAZ2B inh – blocks human BAZ2B; Q9UIF8; AlphaScreen BAZ2B-H3K14Ac peptide displacement; Potency, µM (series often up to 114 µM), for inactives: at the top dose activity change, negative = inhibition, usual class: inhibitors; 4.4% of 360,000 active; AID 504333; note: % is set by controls: 0 for no effect and ±100 for the full control effect; nearly all actives have a fitted effect of over 60% in size
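BAZ2B 50 nM plus b-H3(5-23)K14Ac 50 nM, PBS pH 7.4/0.01% Tween-20, 30 min RT; compound added (max 110 uM), 30 min RT; streptavidin donor/Ni-chelate acceptor beads 10 ug/mL final, 20 min dark; AlphaScreen read.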
G9a inh – blocks human histone lysine methyltransferase G9a | 8.8% of 350,000 active | Q96KQ7 | G9a H3K9 monomethylation, AlphaScreen, 2 h | Potency, µM (top dose mostly 102 µM), for inactives: at the top dose activity, negative = inhibition, actives largely listed as inhibitors; note: % is set by controls: 0 for no effect and ±100 for the full control effect; nearly all actives have a fitted effect of over 75% in size
Target sequence (Q96KQ7 913-1193 limits assumed): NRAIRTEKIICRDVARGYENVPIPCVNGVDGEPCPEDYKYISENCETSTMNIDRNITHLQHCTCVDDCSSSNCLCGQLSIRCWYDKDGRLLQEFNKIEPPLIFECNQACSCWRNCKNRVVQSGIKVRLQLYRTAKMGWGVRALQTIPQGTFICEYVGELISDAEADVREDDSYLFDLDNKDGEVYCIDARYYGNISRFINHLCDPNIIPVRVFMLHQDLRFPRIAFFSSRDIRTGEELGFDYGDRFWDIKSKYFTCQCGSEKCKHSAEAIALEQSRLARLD
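AlphaScreen detection with an anti-monomethyl H3K9 antibody quantified product after a 2 h room-temperature reaction containing 500 nM biotinylated H3K9 peptide, 20 µM SAM and 20 nM enzyme, which had been preincubated 15 min with compound.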
HP1b chromo inh – blocks HP1-beta chromodomain binding to methylated histone tails | AlphaScreen HP1-beta / biotin-H3K9me3 peptide binding | Potency, µM (titrated, usually from 114 µM), for inactives: at the highest dose activity change, negative = inhibition, usual class: inhibitors | 0.56% of 390,000 active; note: nearly all actives have a fitted effect of over 70% in size
Target sequence (P83916 whole entry, looked up): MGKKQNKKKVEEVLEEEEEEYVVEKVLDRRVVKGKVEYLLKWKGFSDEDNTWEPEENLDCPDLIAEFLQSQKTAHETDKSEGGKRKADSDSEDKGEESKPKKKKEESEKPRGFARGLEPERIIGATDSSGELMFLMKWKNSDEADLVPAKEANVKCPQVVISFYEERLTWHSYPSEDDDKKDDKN
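Compound inhibition of the preformed complex between 50 nM HP1-beta and 50 nM biotinylated H3K9me3 peptide was read by AlphaScreen. Buffer was PBS pH 7.4 with 0.01% Tween-20. Incubations ran 30 min at room temperature, with 10 ug/mL donor/acceptor beads.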
JMJD2A Tudor inh – inhibitors of human JMJD2A Tudor domain; O75164; AlphaScreen JMJD2A-Tudor / H3K4me3 peptide binding; Potency, µM (series often up to 114 µM), for inactives: at the top dose activity change, negative = inhibition, most hits filed as inhibitors; 4.4% of 390,000 active; note: % is set by controls: 0 for no effect and ±100 for the full control effect; nearly all actives have a fitted effect of over 50% in size
Sfp PPTase inh – Sfp phosphopantetheinyl transferase inhibition; Q9F4F7; Biochemical Sfp PPTase activity, qHTS; Potency, µM, for inactives: largest response in the series, negative = inhibition, actives largely listed as inhibitors; 3.5% of 310,000 active;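 note: the enzyme is Sfp with the accession as filed and its product quenches rhodamine fluorescence; 0% = enzyme reaction without inhibitor and -100% = no enzyme wells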
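Sfp 15 nM + cpd, 15 min RT; start w/ rhodamine-CoA 5 uM, BHQ-2-YbbR 12.5 uM (final); 50 mM Hepes pH 7.6, 10 mM MgCl2, 0.01% NP-40, 0.01% BSA; read 525/598 nm at 0 and 30 min.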
* = called active by the depositor; ? = inconclusive; nt = not tested or not shown; [ ] = dose if it differs, or a comment. Calls come from the whole dose curve; as a rule, active = well fitted curve in the direction sought with a large enough effect; inconclusive = small, poorly fitted or top-dose-only effect, or another doubt; inactive = no such curve, though single readings can be large; an effect the other way counts as inactive or inconclusive. Potency is the fitted concentration of half-maximal effect.

SMILES | BAZ2B inh | G9a inh | HP1b chromo inh | JMJD2A Tudor inh | Sfp PPTase inh
NC(=S)Nc1ccc(F)cc1F | -3.7% | 30.4% | 24.0% | 5.1% | -6.3%
O=C1c2cccc3c([N+](=O)[O-])ccc(c23)C(=O)N1c1ccccn1 | ? | 70.8µM* | -29.7% | 0.8%[11.4 µM] | 8.8%
C=CCSc1n[nH]c2nc3c(c(=O)n12)C1(CCCC1)Cc1ccccc1-3 | 11.5% | 50.1µM* | 38.5% | -10.2% | 20.6%
Cn1cccc1CNC1CCCCC1 | -31.6% | 50.1µM* | 6.8% | -15.3% | 7.7%
COc1ccc(Cl)cc1NC(=O)CN(C)C(=O)CCCNC(=O)c1ccc(Cl)cc1 | 11.2% | -10.6%[12.7 µM] | 25.1% | -11.8% | nt
COc1ccc(OC)c(C(=O)NC2CC(C)(C)Cc3c2cnn3-c2ccccc2)c1 (centres undefined) | 70.8µM* | -5.7% | 22.9% | -31.9% | -12.0%
CC(NCC(O)COc1ccccc1)C1COc2ccccc2O1 (centres undefined) | -16.6% | -11.3% | 23.2% | -7.5% | 7.6%
Cc1ccccc1Cn1cc(S(=O)(=O)CC(=O)Nc2nccs2)c2ccccc21 | -4.2% | -16.2%[59 µM] | 8.4% | -23.2% | 14.8%
O=C(CN1CCN(c2ccc(Cl)cc2)CC1)NCc1ccccc1 | -8.0% | 3.4% | 28.1% | -22.2% | -3.5%
COc1ccccc1Sc1ccccc1/C=N/NC(N)=O | -1.7% | 50.1µM* | 43.4% | -0.7% | 1.9%
CCc1ccc(NC(=O)C(=O)N/N=C(\C)CC(=O)Nc2ccc(OC)cc2)cc1 | -15.3% | ? | 34.0% | -13.6% | 3.6%
Cc1nc2ccccc2cc1C(=O)N/N=C/c1cccc([N+](=O)[O-])c1 | -0.3% | -3.8%[59 µM] | 48.5% | -4.5% | 24.2%
O=C(Nc1ccc(-c2csc(-c3ccccc3)n2)cc1)c1ccccc1Cl | -2.1% | 16.9% | 17.0% | -13.5% | -1.3%
CCN1CCOC(=O)C1CC(=O)Nc1ccc(C)c(Cl)c1 (centres undefined) | -22.5% | 2µM* | 22.9% | -16.0% | nt
CCOC(=S)SCc1cn2ccc(C)cc2n1 | -37.2% | -43.7%[59 µM] | 4.3% | -27.2% | -13.8%
Cc1ccc(S(=O)(=O)N2CCN(C(=O)CNC(=O)c3ccc(Cl)cc3)CC2)cc1 | nt | nt | 4.9% | -10.3% | nt
Cc1ccc(-c2noc(CCC(=O)NCc3ccco3)n2)cc1 | ? | ? | 11.5% | -14.6% | 56.2µM*
OC(c1cc(-c2cccc(Cl)c2)nc2ccccc12)C1CCCCN1 (centres undefined) | nt | nt | ? | -35.9% | nt
COc1ccc(/C(O)=C2/C(=O)C(=O)N(CCN(C)C)C2c2ccc(C)cc2)cc1Cl (centres undefined) | -5.7% | 89.1µM* | 33.6% | -8.8% | -2.0%
Cc1cccc(C)c1OCC(=O)N(Cc1cccs1)C1CCS(=O)(=O)C1 (centres undefined) | 2.2% | ? | 51.3% | -11.4% | 9.9%
CCN1CCCC1CNC(=S)Nc1ccc(C(C)=O)cc1 (centres undefined) | -26.9% | 39.8µM* | 15.7% | -30.4% | 4.3%
Cc1nc2ccc(S(=O)(=O)NC(C(=O)NCc3ccc4c(c3)OCO4)C(C)C)cc2s1 (centres undefined) | 8.2% | 13.1% | 15.1% | -15.9% | 22.7%
CC1CN(c2ccc([N+](=O)[O-])cc2C#N)CC(C)O1 (centres undefined) | -18.8% | 27.4% | 15.1% | -10.5% | 1.9%
CC1CN(C(=S)NC(=O)c2ccc([N+](=O)[O-])cc2)CC(C)O1 (centres undefined) | -33.7%[57.1 µM] | 39.8µM* | 24.0% | -34.6% | 3.6%
CCC(C)C(=O)Nc1nnc(SCC(=O)NC2CCCC2)s1 (centres undefined) | 8.1% | 3.5% | 20.5% | -2.1% | -6.8%
SMILES | BAZ2B inh | G9a inh | HP1b chromo inh | JMJD2A Tudor inh | Sfp PPTase inh
COc1ccc(/C=C2\N=C(C)OC2=O)cc1OC(C)=O | -1.7% | 28.2µM* | 9.7% | -13.7% | -17.4%
CCOc1cccc(/C(O)=C2/C(=O)C(=O)N(CCN3CCOCC3)C2c2ccncc2)c1 (centres undefined) | ? | nt | nt | nt | -14.0%
CCCCc1ccc(NC(=O)CSc2nc(=O)n(CCN(CC)CC)c3c2CCC3)cc1 | -0.7% | 50.1µM* | 8.2% | -33.6% | nt
COCC(C)n1c(C)cc(C(=O)COC(=O)C2=NN(c3ccccc3)C(=O)CC2)c1C (centres undefined) | -30.3% | 2.8% | nt | nt | 18.1%
Cc1ccc(N2C(=O)C(Cc3ccc(O)cc3)NC2=S)cc1C (centres undefined) | -6.8% | 19.2% | 41.7% | -11.4% | 4.7%
O=C(Cc1cccs1)N1CCN(c2nc(-c3ccc(Cl)cc3)cs2)CC1 | -6.4% | 70.8µM* | -12.1% | -22.3% | -15.2%
COCCNC(=O)C1Nc2ccc(OC(F)(F)F)cc2C2C=CCC12 (centres undefined) | nt | nt | 39.6% | -17.0% | nt
Cc1cc(=O)[nH]c2c(N=Nc3ccc(O)cc3)c(N)nn12 | 2.9% | ? | -1.9% | -28.1% | ?
COc1ccc(S(=O)(=O)Cc2ccc(C(=O)N3CCc4ccccc4C3)o2)cc1 | -2.7% | ? | 48.1% | ? | -10.8%
COCCN(CC(=O)NCC1CCCO1)C(=O)CCC(=O)Nc1cc(C)ccn1 (centres undefined) | 21.7% | 28.2µM* | 46.9% | -7.8% | -9.3%
CCOc1ccccc1N(CC(=O)NC1CCCCC1)S(=O)(=O)c1ccccc1 | -0.8% | 25.1µM* | 8.5% | -9.0% | 10.6%
CCOC(=S)SCc1cn2ccccc2n1 | -21.7% | ? | 6.9% | -8.1% | 50.1µM*
Cn1/c(=N/N=C/c2ccccn2)sc2ccccc21 | ? | ? | ? | 89.1µM* | -25.0%
COC(=O)c1c(-c2cccs2)csc1NC(=O)c1ccc(C(C)(C)C)cc1 | -11.4% | 1.78µM* | -12.9% | ? | nt
CC(C)(C)C(=O)Nc1ncc(C(F)(F)F)cc1Cl | 0.3% | 16.8%[12.7 µM] | 20.9% | -12.2% | 12.0%
Cc1nn(Cc2ccc(Cl)c(Cl)c2)c(C)c1NC(=O)c1cn(-c2ccccc2)nc1-c1ccccc1 | 0.1% | -3.1% | 28.8% | 1.3% | 17.6%

Screening data: PubChem BioAssay, National Center for Advancing Translational Sciences (NCATS)
